# ± gives the standard deviation of the averaged measurements. The full ranking holds about 33,000 sequences; the median of “E-score (rank enrichment, -0.5 to 0.5)” is about -0.0075, and the highest 2% start at about 0.23. This is one part of a sample in which the highest values are shown more often than they occur.
# Tested on: WT Max(13-93) synthetic (M65Nle)
# Test: PBM 8-mer E-score (E-score (rank enrichment, -0.5 to 0.5)); higher = stronger preferential binding
# Experimental: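 Protein binding microarray (universal PBM chip covering all 10-mers in fixed probe flanks) with chemically synthesized human Max(13-93) bHLH-LZ analogs (not full-length Max) bearing noncanonical residues (hArg, Tha, Aib, Nle at 65) and aromatic Cys staples. Read-out per 8-mer (and its reverse complement): E-score (rank-based enrichment, -0.5 to 0.5) and Z-score of median probe intensity.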
row,Sequence,PBM 8-mer E-score
1,TGTGCACA,0.132 ± 0.071
2,CAGTGCGA,-0.0198 ± 0.16
3,CGAATAAA,0.0742 ± 0.027
4,CCGCAATC,-0.0997 ± 0.03
5,CCATGTCC,-0.0654 ± 0.065
6,TAAACACA,0.182 ± 0.021
7,GTGATGTA,0.239 ± 0.0057
8,GAGCATAC,0.00326 ± 0.079
9,AACCACGT,0.392 ± 0.0086
10,CCGTGGTC,-0.211 ± 0.023
11,ATTTCTAA,-0.0149 ± 0.032
12,GACAACCC,0.0334 ± 0.15
13,CGGGCGAA,-0.0278 ± 0.057
14,AAATGCGT,0.0113 ± 0.099
15,CAAACACA,0.2434 ± 0.00028
16,ATCAACAG,0.106 ± 0.018
17,ATACATGG,0.134 ± 0.045
18,ACATAACA,0.215 ± 0.0054
19,CATACACA,0.228 ± 0.099
20,AACGTGGC,0.218 ± 0.022
21,AACTACAC,0.282 ± 0.02
22,CGCGAGAA,-0.0592 ± 0.072
23,ATTGGACC,-0.0681 ± 0.039

row,Sequence,PBM 8-mer E-score
1,CGTACAAC,0.112 ± 0.047
2,AATTATCC,0.0573 ± 0.0067
3,AATCGCCG,-0.197 ± 0.032
4,ATGTTTAG,0.278 ± 0.063
5,CTAATTAG,0.0687 ± 0.053
6,CGTCGAAG,-0.152 ± 0.018
7,ATGTGTCA,0.175 ± 0.069
8,CATGTGGG,0.257 ± 0.075
9,AGACCTCA,-0.0265 ± 0.028
10,AACACGCC,0.0311 ± 0.14
11,CAAATACG,0.138 ± 0.086
12,CAGTGAGC,-0.263 ± 0.02
13,AAGACACA,0.0963 ± 0.021
14,GCATCAAA,0.0826 ± 0.0033
15,GAGCATGA,0.205 ± 0.03
16,AGTAAAAA,0.207 ± 0.023
17,CCAAAAAA,0.171 ± 0.017
18,TATCTGCA,0.0121 ± 0.066
19,CACGAGTA,0.237 ± 0.0057
20,AACATGTA,0.23 ± 0.087
21,CCCACGGC,-0.024 ± 0.17
22,AAACACGC,0.24 ± 0.054
23,CTATATGA,0.0892 ± 0.063

row,Sequence,PBM 8-mer E-score
1,ATGTGTTA,0.275 ± 0.015
2,GAAACAAA,0.238 ± 0.025
3,AAGAGTAA,0.0887 ± 0.095
4,AAATGACC,0.0445 ± 0.18
5,CGACCCAG,-0.168 ± 0.1
6,CTTGATTA,0.12 ± 0.025
7,ACGCGCGA,0.114 ± 0.066
8,CTGTTGCA,0.0892 ± 0.013
9,AACGCGTC,-0.0583 ± 0.0094
10,GAATTGCA,0.06 ± 0.059
11,CCGGCCCA,-0.197 ± 0.085
12,AGAATCGG,-0.25 ± 0.048
13,ATAACACA,0.181 ± 0.095
14,ACGTTATC,0.133 ± 0.013
15,AAAAAACA,0.158 ± 0.071
16,AGTGCGTG,0.0848 ± 0.032
17,TCGTGGAA,0.163 ± 0.02
18,AATACGGT,-0.059 ± 0.026
19,AAACATAG,0.21 ± 0.031
20,CATGTGCA,0.321 ± 0.025
21,CATATAGA,0.166 ± 0.049
22,CAAACATA,0.143 ± 0.12
23,ATTATATG,0.176 ± 0.035

row,Sequence,PBM 8-mer E-score
1,GCGCTACA,-0.115 ± 0.006
2,ATACGCTC,0.0772 ± 0.0077
3,CACATGTA,0.379 ± 0.0071
4,CCGCTTCG,-0.0665 ± 0.16
5,TGGTAAAA,0.0895 ± 0.03
6,GACATGCC,0.167 ± 0.019
7,AATGATAT,0.257 ± 0.086
8,CAAATATA,0.137 ± 0.06
9,AGAAAGTA,0.204 ± 0.0097
10,TGAGATCA,-0.0342 ± 0.1
11,AAAATGAT,0.249 ± 0.13
12,CCGTGACC,-0.23 ± 0.064
13,AATACCAG,-0.0097 ± 0.088
14,ATCCGTAG,-0.21 ± 0.046
15,CCAACTTC,0.0001 ± 0.0037
16,GCTTAGGA,-0.105 ± 0.036
17,GAATGTTA,0.158 ± 0.079
18,GTATGATA,0.235 ± 0.0072
19,CATATGCC,0.118 ± 0.036
20,GATACAAA,0.0639 ± 0.0017
21,ACATGTAG,0.329 ± 0.031
22,GCGTGGCC,0.0675 ± 0.016
23,AATAACAA,0.264 ± 0.018

row,Sequence,PBM 8-mer E-score
1,AAAAGCAA,0.066 ± 0.13
2,CCCTAAGC,-0.152 ± 0.068
3,GACCATGC,0.27 ± 0.043
4,CAGGCCCC,-0.0835 ± 0.04
5,GACATATA,0.0052 ± 0.075
6,CGCACTGA,-0.179 ± 0.032
7,AATGCTGG,0.0745 ± 0.034
8,GACCCCTA,-0.156 ± 0.13
9,ATGCAACC,0.244 ± 0.066
10,AATACCAC,0.232 ± 0.0071
11,AGTTTCCC,-0.0461 ± 0.026
12,ACACGCGG,0.281 ± 0.03
13,CCAAGCAC,0.139 ± 0.07
14,AAGTATAA,0.225 ± 0.069
15,ACCGCACC,-0.0552 ± 0.13
16,CAGGGTCA,-0.0768 ± 0.019
17,CCATGCTC,0.084 ± 0.019
18,CATATACA,0.271 ± 0.067
19,CAAAAATA,0.185 ± 0.02
20,GACGTGGC,-0.0348 ± 0.019
21,AGGTGGGG,0.0712 ± 0.15
22,CATAAATA,0.313 ± 0.0091
23,ACATGGCG,0.183 ± 0.026
